Results published in PubChem BioAssay (EPA / NIEHS).
Inconclusive results are not listed. Active and inactive are the calls of the source. The calls were made as follows: active = hit-call score of the fitted dose curve at least 0.9, where 1 is the maximum; inconclusive = response in the unintended direction; inactive = score below 0.9.

Test: Tanguay_ZF_120hpf_JAW_legacy: (Legacy) Oregon State University Tanguay Lab 120 Hour Post-fertilization zebrafish Assay for Jaw Malformation (AID 2283638);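 as to AC50: active means more embryos with jaw malformation than DMSO controls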
Procedure: Tanguay_ZF_120hpf_legacy is a whole embryo, multiplexed endpoint assay using zebrafish larvae exposed for 120 hours post fertilization on a 96-well plate.Tanguay_ZF_120hpf_JAW_legacy is one of one assay component(s) measured or calculated from the Tanguay_ZF_120hpf_legacy assay. It is designed to make measurements of zebrafish development as detected with brightfield microscopy of developing zebrafish embryos.Data from the assay component Tanguay_ZF_120hpf_JAW_legacy was analyzed into 1 assay endpoints. This assay endpoint, Tanguay_ZF_120hpf_JAW_legacy, was analyzed in the positive analysis fitting direction relative to DMSO as the negative control and baseline of activity. Using a type of morphology reporter, gain-of-signal activity can be used to understand changes in developmentals as they relate to the whole embryo. To generalize the intended target to other relatable targets, this assay endpoint is annotated to the zebrafish development intended target family, where the subfamily is embryonic jaw development.
Zebrafish husbandry: Tropical 5D wild-type adult zebrafish were housed in at an approximate density of 1000 per 100 gallon tank at the Sinnhuber Aquatic Research Laboratory, Oregon State University, Corvallis, OR. Each tank was kept at standard laboratory conditions of 28C on a 14-h light/10-h dark photoperiod in fish water consisting of reverse osmosis water supplemented with a commercially available salt (Instant Ocean). Spawning funnels were placed into the tanks the night prior, and embryos were collected and staged. To increase bioavailability, the chorion was enzymatically removed using pronase (63.6mg/ml, >/= 3.5U/mg, Sigma-Aldrich: P5147) at 4 hours post fertilization (hpf) using a custom automated dechorionator.Chemical exposures: Six hpf dechorionated embryos were placed 1 embryo per well in a 96-well plate prefilled with 90 ul of EM using automated embryo placement systems (AEPS). Ten microliters of each row of dilution plate 2 was added to 2 exposure plates. The final DMSO concentration used was 0.64% (vol/vol). Thirty-two embryos were also exposed to 5uM trimethyltin chloride (positive control). Plates were sealed to prevent evaporation and foil covered to reduce light exposure and kept in a 28C incubator. Embryos were statically exposed until 120 hpf. At 24 hpf, embryos were assessed for photomotor response using a custom photomotor response analysis tool (PRAT) and for developmental toxicity endpoints (MO24: mortality at 24 hpf, DP: developmental progression, SM: spontaneous movement, and NC: notochord distortion). At 120 hpf, locomotor activity was measured using Viewpoint Zebralab and assessed for 18 endpoints. Zebrafish acquisition and analysis program (ZAAP), a custom program designed to inventory, acquire, and manage zebrafish data, was used to collect developmental endpoints as either present or absent (i.e., binary responses were recorded). If mortality occurred for an embryo (at either 24 or 120 hpf), the non-mortality endpoints were not measured.

SMILES | AC50 | outcome
CCC(C)(C)c1ccc(O)cc1 | 14.7 µM (active) | 
CC(Cc1ccc(OCC(=O)O)cc1)NCC(O)c1csc(C(F)(F)F)n1 (stereo not drawn) |  | inactive
CC(Cl)(Cl)C(=O)O |  | inactive
O=C(O)C1C(C(=O)O)C2(Cl)C(Cl)=C(Cl)C1(Cl)C2(Cl)Cl (stereo not drawn) |  | inactive
[N-]=[N+]=[N-] |  | inactive
O=P1(N(CCCl)CCCl)NCCCO1 (stereo not drawn) |  | inactive
OCC1CO1 (stereo not drawn) |  | inactive
ClC(Cl)(Cl)c1ccccc1 |  | inactive
Nc1cc2c3c(c1)C(c1ccccc1)=N[C@@H](NC(=O)c1cccnc1)C(=O)N3CC2 |  | inactive
c1ccc(OP(Oc2ccccc2)Oc2ccccc2)cc1 |  | inactive
Cc1ccc([N+](=O)[O-])cc1C |  | inactive
CCOS(=O)(=O)OCC |  | inactive
CCCCCCCc1ccc(O)cc1 |  | inactive
CCC1(c2ccccc2)C(=O)N=C(O)NC1=O (stereo not drawn) |  | inactive
COCCOCCO |  | inactive
ClC(Cl)c1ccccc1 |  | inactive
O=P(Oc1ccccc1)(Oc1ccccc1)Oc1ccccc1 |  | inactive
Cc1cccc(N)c1 |  | inactive
O=[N+]([O-])c1ccc(Cl)c(Cl)c1 |  | inactive

SMILES | AC50 | outcome
Nc1ccc(Cl)cc1 |  | inactive
CCOc1ccc(C(C)(C)COCc2cccc(Oc3ccccc3)c2)cc1 |  | inactive
c1ccc2c(c1)Nc1ccccc1S2 |  | inactive
c1cc2c3c(cccc3c1)CC2 |  | inactive
CC(C)(C)c1ccc(O)cc1 |  | inactive
CCOP(=S)(Oc1ccc([N+](=O)[O-])cc1)c1ccccc1 (stereo not drawn) |  | inactive
CCOP(=S)(OCC)SCSCC |  | inactive
CCCCc1ccccc1 |  | inactive
CSC(C)(C)C=NO |  | inactive
O=[N+]([O-])c1ccccc1 |  | inactive
ClC1=C(Cl)C2(Cl)C3C(Cl)C(Cl)CC3C1(Cl)C2(Cl)Cl (stereo not drawn) |  | inactive
CCOC(=O)c1ccccc1C(=O)OCC |  | inactive
CCCCN(CCCC)N=O |  | inactive
Nc1ccc2ccccc2c1 | 34.9 µM (active) | 
CCCCN(CCCC)SN(C)C(=O)Oc1cccc2c1OC(C)(C)C2 |  | inactive
CN(C)C(=O)Cl |  | inactive
O=C(O)C(Cl)Cl |  | inactive
Cc1ccc(O)cc1C |  | inactive
CC(C)(C)OOC(C)(C)C |  | inactive
